ATXN2 expr inh – Primary qHTS for Inhibitors of ATXN expression. HEK-293 ATXN2-luciferase reporter, luminescence, 24 h. hit rate 0.72% among 360,000. Potency, µM (highest dose often 57 µM), for the others: top-dose activity change, negative = inhibition, usual class: inhibitors; further: on the % scale 0 is the no-effect control and ±100 the full control effect; nearly all actives have a fitted effect of over 55% in size
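qHTS (up to 57 uM final) was run with 24 h compound exposure of reporter cells at 37 °C. Each well was multiplexed: SteadyGlo luminescence measured ATXN2-luciferase expression after a fluorogenic Gly-Phe-AFC viability readout (25 uM final).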
TGFb inhibitor – qHTS for Inhibitors of TGF-b; AID 588855, 2011; HepG2 CAGA-GFP TGF-b/SMAD3 reporter, GFP fluorescence, 18 h; TGF-beta stimulated, 500 pg/mL final; hit rate 1.2% among 410,000; Potency, µM (titrated, usually from 46.1 µM), without a hit: top-dose activity, negative = inhibition, hits mostly inhibitors; further: on the % scale 0 is the no-effect control and ±100 the full control effect; nearly all actives have a fitted effect of over 65% in size
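First, reporter cells (HEPG2 CAGA-GFP) rested 2 h at 37 degrees C. Next, compounds were pinned in and TGF-beta added to 500 pg/mL final. After 18 h, GFP was imaged per cell and summed per well.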
S2 tox – Viability Counterscreen for Primary qHTS for Inhibitors of ATXN expression | S2 cells (HEK-293 line with an ATXN2-luciferase reporter) viability, CellTiter-Fluor protease fluorescence, 24 h | Potency, µM (titrated, usually from 56.7 µM), hits mostly cytotoxic | hit rate 0.49% among 400,000; further: nearly all actives have a fitted effect of over 40% in size
DT40 TDP1 no CPT – qHTS for Inhibitors of human tyrosyl-DNA phosphodiesterase 1 (TDP1): qHTS in cells in absence of CPT. Potency, µM (highest dose often 46.2 µM), for the others: top-dose activity change, negative = growth inhibition, usual class: inhibitors. DT40 Tdp1-/- hTDP1 cells, no CPT, ATP luminescence, 48 h. hit rate 15% among 420,000; further: on the % scale 0 is the no-effect control and ±100 the full control effect; nearly all actives have a fitted effect of over 55% in size
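Compound effects on proliferation are scored in DT40 Tdp1-/-;hTDP1 cells in the absence of CPT. ATP levels (CellTiter-Glo luminescence) are recorded after a ≥48 hr, 37 °C incubation.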
HepG2 tox – qHTS for Inhibitors of TGF-b: Cytotox Counterscreen; HepG2 CAGA-GFP viability, ATP luminescence, 18 h; Potency, µM (highest dose often 46.1 µM), without a hit: top-dose activity change, negative = cytotoxicity, usual class: cytotoxic; hit rate 0.76% among 410,000; AID 588856, 2011
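HepG2 CAGA-GFP cells (1000/well, DMEM with 1% FBS) received compound, then TGF-beta at 500 pg/mL final, and were incubated 18 hours at 37 degrees C. Viability was read by CellTiter-Glo luminescence. Media-only wells were set as complete cell-killing and DMSO as no toxicity.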
TDP1 cell CPT – qHTS for Inhibitors of human tyrosyl-DNA phosphodiesterase 1 (TDP1): qHTS in cells in presence of CPT | chicken DT40 Tdp1-/-;hTDP1 cells + 20 nM CPT, ATP luminescence, 48 h | AID 686979, 2013 | Potency, µM (doses to about 46.2 µM), for the others: top-dose activity change, negative = growth inhibition, actives largely listed as inhibitors | hit rate 12% among 420,000; further: on the % scale 0 is the no-effect control and ±100 the full control effect; nearly all actives have a fitted effect of over 55% in size
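Cell growth measured by CellTiter-Glo luminescence after a minimum 48 h, 37 C compound exposure with 20 nM CPT in Tdp1-knockout DT40 cells stably expressing hTDP1, seeded 400/well; qHTS titration format.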
Active calls of the source: *; i = inactive; ? = inconclusive; . = not tested or not shown; ! = not active in a repeat; [ ] = remark or other dose. Compounds with a hit are over-represented: about 17% of the library has one in this group of screens. The call rests on the fitted dose curve; in most records, active means well fitted curve in the direction sought with a large enough effect; inconclusive means small, poorly fitted or top-dose-only effect, or another doubt; inactive means no such curve, though single readings can be large; an effect the other way counts as inactive or inconclusive. Potency means the concentration at half of the fitted maximal effect.

SMILES | ATXN2 expr inh | TGFb inhibitor | S2 tox | DT40 TDP1 no CPT | HepG2 tox | TDP1 cell CPT
COc1cccc(/C=N/NC(=O)c2nc(-c3ccccc3)cc(-c3ccccc3)n2)c1 | -34.6% | -8.1% | ? | 20.6µM* | 24.1% | 16.4µM*
COc1ccc2nc(C)cc(NCc3cccc(C(F)(F)F)c3)c2c1 | ? | ? | i | 13µM* | 22.4µM* | 14.6µM*
COc1ccccc1CNS(=O)(=O)c1ccc(-n2cccn2)cc1 | -12.4% | ? | i | ? | -17.6% | 25.9µM*
OCc1cnc(SCc2ccccc2)n1Cc1ccccc1 | 2.5% | 1.7% | i | 16.4µM* | -7.8% | ?
Cc1ccc(S(=O)(=O)c2cc3cc(Br)ccc3oc2=O)cc1 | ? | -9.5% | . | 0.0% | -10.1% | 4.9%
O=C(CSc1nc(Nc2ccccc2)nc(N2CCOCC2)n1)N1CCCC1 | -0.1% | 27.8% | i | 20.6µM* | -53.8% | ?
O=C(NCCCN1CCN(c2ccccc2F)CC1)c1cc2c(Cl)nc3ccccc3c2s1 | 10.5% | -0.4% | i | 14.6µM* | -3.6% | 16.4µM*
COCCNC(=O)C1(C)CCCN(C(=O)c2cnc3ccccc3n2)C1 (centres undefined) | 17.5% | -3.4% | i | -8.2% | -11.9% | 1.9%
COC(=O)c1c(C)sc(-c2c(-c3ccc(F)cc3)[nH]c3[nH]c(=O)[nH]c(=O)c23)c1O | 10.8% | 133.9% | i | -11.7% | -5.3% | -0.8%
COc1ccc(C(=O)Nc2ccc3nc(N4CCC(C)CC4)cc(C)c3c2)cc1 | -23.1% | 10.6% | i | 16.4µM* | -25.9% | 23.1µM*
CCc1nc(N)c(C#N)c(-c2ccc(OC)c(OC)c2)c1C | -28.0% | 5.7% | ? | ? | -3.0% | -15.8%
COc1ccccc1-c1cc2nc(C)c(CCC(=O)NC(C)CCc3ccco3)c(C)n2n1 (centres undefined) | -23.3% | ? | i | 20.6µM* | -5.8% | 23.1µM*
COCOCCn1cc(CN2CCS(=O)(=O)N(Cc3ccc(-c4ccccc4)cc3)C(C(C)C)C2=O)nn1 (centres undefined) | ? | -17.6% | i | 23.1µM* | -7.4% | ?
Cc1ccc(/C=C2\CCC(C3CCCC3)C2=O)cc1 (centres undefined) | 44.4% | -14.8% | i | 2.7% | 5.3% | 0.5%
O=c1c(-c2ccc(F)c(F)c2)nc2cncnc2n1C1CC1 | . | . | . | 16.5% | . | -1.7%
CC(=O)Cn1nnc2sc3c(c2c1=O)CCC(C(C)(C)C)C3 (centres undefined) | 38.5% | -0.2% | i | ? | -18.2% | ?
Oc1ccc(/C=N/Nc2cc(N3CCOCC3)nc(N3CCOCC3)n2)cc1O | -19.8% | -12.6% | i | 20.6µM* | -25.0% | ?
CN1CCN(Cc2nc3ccccc3c(=O)n2Cc2nc(-c3ccc4ccccc4c3)cs2)CC1 | ? | ? | . | 2.31µM* | 15.8µM*! | 4.61µM*
COc1ccc(CN(C)C(=O)c2ccc(OCC(=O)Nc3cccc(C(F)(F)F)c3)c(OC)c2)c(OC)c1 | -30.0% | ? | i | ? | -3.4% | ?
COc1ccc(-c2nc3n(c2C)CCC3)cc1 | 27.8% | 7.0% | i | -28.0% | 3.5% | -0.3%
COc1ccc(-c2csc(C(NC(C)=O)c3cccc(F)c3)n2)cc1 (centres undefined) | -18.3% | 18.8% | i | 16.4µM* | -11.3% | ?
CCC(=O)O[C@]1(C(=O)COC)[C@@H](C)C[C@H]2[C@@H]3CCC4=CC(=O)C=C[C@]4(C)C3(F)[C@@H](O)C[C@@]21C (some centres undefined) | -1.1% | . | i | . | . | .
CCOC(=O)CSc1nc(C)cc(C)c1C#N | 5.8% | 0.8% | i | -19.9% | -20.5% | 5.1%
COc1ccc(CNC(=O)C(=O)NCCC2CCCCN2S(=O)(=O)c2ccccc2)cc1 (centres undefined) | -12.5% | -7.6% | i | ? | 0.4% | ?
O=C(Nc1ccc([N+](=O)[O-])cc1)Nc1nc(-c2ccc(Cl)s2)cs1 | 7.94µM* | ? | 14.1µM* | 3.66µM* | 10µM* | 4.61µM*
SMILES | ATXN2 expr inh | TGFb inhibitor | S2 tox | DT40 TDP1 no CPT | HepG2 tox | TDP1 cell CPT
CSc1nccc(NC(=O)c2cccc(Br)c2)n1 | -20.5% | -20.9% | i | 20.6µM* | -14.8% | -4.6%
CCOc1ccc(CCNc2nc3c(c(=O)n(C)c(=O)n3C)n2CC)cc1OCC | -21.4% | 11.5% | ? | 14.1µM* | -3.6% | 15.8µM*
Cc1ccccc1CNC(=O)CCC(=O)N1CCSc2ccccc21 | . | -26.7% | . | ? | -19.6% | ?
c1ccc(-c2nc(NCCCn3ccnc3)c3oc4ccccc4c3n2)cc1 | ? | ? | ? | ? | 20µM* | ?
COc1ccccc1CNC(=O)c1ccc2nc(-c3ccccc3)c(-c3ccccc3)nc2c1 | -1.5% | -19.0% | ? | 18.4µM* | -2.2% | ?
Cc1ccc(-n2c(C)cc(/C=C3\SC(=O)NC3=O)c2C)cc1 | 77.6% | -20.1% | i | 0.1% | -1.7% | -21.5%
COc1ccc(S(=O)(=O)N(C)C[C@H]2Oc3ccc(NS(=O)(=O)c4cn(C)cn4)cc3C(=O)N([C@H](C)CO)C[C@@H]2C)cc1 | -10.8% | -5.2% | i | -12.5% | 0.2% | -5.9%
CCCCCC(=O)Nc1ccc(NC(=O)c2cc3ccccc3o2)c(OC)c1 | ? | -14.4% | i | 4.61µM* | -20.6% | 6.51µM*
O=C(CC1N=C2c3ccccc3N=C(SCc3cccc(F)c3)N2C1=O)NC1CCCCC1 (centres undefined) | . | -0.3% | . | ? | -21.1% | ?
COc1ccc(CNC(=O)C(=O)NCCC2CCCCN2S(=O)(=O)c2ccc(C)cc2)cc1 (centres undefined) | -2.3% | -6.9% | i | 25.9µM* | 7.1% | 16.4µM*
O=C1c2ccccc2C(=O)N1N(c1ccccc1)c1ccccc1 | 0.3% | -5.8% | i | 2.5% | -5.2% | -20.0%
Cc1ccc(C)c(S(=O)(=O)N2CCCC2CNC(=O)C(=O)NCc2ccco2)c1 (centres undefined) | -3.3% | -26.4% | i | ? | -30.6% | ?
Cc1cc(=O)oc2cc(OCC(=O)N/N=C/c3ccccc3O)ccc12 | -6.0% | 10.6% | i | -32.2% | -8.9% | -5.0%
CC(=O)c1ccc(N2CCN(C(=O)c3cc(-c4cccnc4)nc4ccc(Br)cc34)CC2)cc1 | 15.6% | 2.6% | i | 18.4µM* | -21.5% | ?
